This is an account of results in PubChem BioAssay AID1851 (National Center for Advancing Translational Sciences (NCATS), 2009).

Each structure is given as a SMILES string. About 4,000 (25%) of roughly 16,000 compounds were called active. About 26% were inconclusive and are not listed. Calls follow the shape of the dose curve; as a rule, active = well fitted curve in the direction sought with a large enough effect; inconclusive = small, poorly fitted or top-dose-only effect, or effect the other way; inactive = no such curve, though single readings can be large or run the other way. The list is a sample of the results.

A word on the AC50: it is the concentration at which the activity in the assay is half-maximal.
% is scaled to controls: 0 for no effect and ±100 for the full control effect.

Chain of Cytochrome P450 2C9 (Homo sapiens) (P11712 whole entry, looked up): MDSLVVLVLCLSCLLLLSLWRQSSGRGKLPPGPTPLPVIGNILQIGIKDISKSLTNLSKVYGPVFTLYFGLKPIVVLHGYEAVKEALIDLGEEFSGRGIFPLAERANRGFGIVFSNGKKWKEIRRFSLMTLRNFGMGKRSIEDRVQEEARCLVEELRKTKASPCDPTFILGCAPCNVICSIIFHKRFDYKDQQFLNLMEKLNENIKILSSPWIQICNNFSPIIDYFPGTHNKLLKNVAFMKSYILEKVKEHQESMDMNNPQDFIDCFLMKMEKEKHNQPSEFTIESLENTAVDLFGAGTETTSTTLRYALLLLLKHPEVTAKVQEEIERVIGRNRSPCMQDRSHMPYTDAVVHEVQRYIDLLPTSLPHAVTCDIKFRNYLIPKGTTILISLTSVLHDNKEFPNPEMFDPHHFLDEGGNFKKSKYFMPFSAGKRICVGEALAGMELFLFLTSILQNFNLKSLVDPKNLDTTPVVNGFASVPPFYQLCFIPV

This test has as its target Cytochrome P450 2C9 (Homo sapiens) (UniProt P11712). Description: Cytochrome panel assay with activity outcomes. The following applies: recombinant CYP, pro-luciferin dealkylation, luminescence, p450-cyp2c9; series mostly up to 57.1 µM.
On to `C/C(=N\NC(=O)CC1N=C(Cc2ccccc2)NNC1=O)c1ccc(Cl)cc1Cl` (stereo not drawn), for which the AC50 result is “inactive”.
As to `CCc1ccccc1OC[C@@H](O)CN[C@H]1CCCc2ccccc21`, the AC50 entry was “inactive”.
On the same count and under the same terms, for `N[C@@H](C(=O)O)c1ccc(C(=O)O)cc1` the value was “inactive”; for `CN(C)CC/C=C1\c2ccccc2Sc2ccc(Cl)cc21`, “inactive”; for `CCNc1ncc2nc(-c3ccc(F)cc3)c(=O)n(-c3ccccc3)c2n1`, “inactive”.
The same measure, in the same setting: for `CCn1cnc2sc(C(=O)N3CCN(c4ccc(OC)cc4)CC3)c(C)c2c1=O` the value was 7.94 µM (active).
For the molecule `NS(=O)(=O)c1ccc(NC(=O)Nc2cccc3ccccc23)cc1`, the activity, negative = inhibition was -9.47% [at 11.4 µM] (inactive).
With `NC1(C(=O)O)CC(C(=O)O)C1` (stereo not drawn), the AC50 entry is “inactive”.
As for `CCCCOc1cc(C(=O)NCCN(CC)CC)c2ccccc2n1`, the activity, negative = inhibition was 10.5% [at 25.6 µM] (inactive).
`Cc1cc(C)n(Cc2ccc(NC(=O)c3ccc(COc4ccccc4Br)cc3)cc2)n1`: the AC50 is 1.12 µM (active).
Regarding `C/C(=C(/CCO)SSC[C@@H]1CCCO1)N(C=O)Cc1cnc(C)nc1N`, the AC50 result was “inactive”.
On the same count and under the same terms, for `C[C@](N)(COP(=O)(O)O)C(=O)O` the value was “inactive”; for `Cc1nc(SCC(=O)c2cc3ccccc3oc2=O)c(C#N)c(C)c1C(=O)Nc1ccccc1`, 0.794 µM (active).
In the case of `CN1CCC(N(C)C(=O)CCc2nc3ccccc3c(=O)[nH]2)CC1`, the AC50 entry is “inactive”.
Same read-out and setting: then `N#CCCn1c(=O)c(CCc2ccccc2)nc2cnc(Oc3ccccc3)nc21`, with 7.94 µM (active); and `c1ccc(SC(Sc2ccccc2)c2ccc3c(c2)OCO3)cc1`, with 3.16 µM (active).
Turning to `COc1cc(OC)c(NC(=S)Nc2cccc(C(C)=O)c2)cc1Cl`, the AC50 was 5.01 µM (active).
For the molecule `Cc1ccc(-c2csc3ncnc(NCCN4CCOCC4)c23)cc1`, the AC50 was 14.1 µM (active).
Same read-out and setting: then `N=C(N)N1CCc2ccccc2C1`, with “inactive”; and `COc1ccccc1CN1CCC2(CC1)CCN(S(C)(=O)=O)CC2`, with “inactive”.
On the same count and under the same terms, then `CCCC(=O)NCCc1c2n(c3ccc(OC)cc13)Cc1ccccc1-2`, with 1.26 µM (active).
The same measure, in the same setting: then `Cc1cccc(N/C(N)=N/c2nc(C)cc(C)n2)c1`, with “inactive”; and `COc1ccc(-c2nc(-c3ccccc3)c(-c3cc([N+](=O)[O-])ccc3C)[nH]2)cc1O`, with 10 µM (active); and `COc1ccc(NC(=O)N2CCC3(CC2)CCN(C(=O)c2cccc(F)c2)CC3)cc1`, with “inactive”.
For the molecule `CO/N=C(/C)CCC(=O)OC[C@@H]1O[C@H](C#Cc2ccccc2)C=C[C@@H]1Oc1ccc(C)cc1`, the activity, negative = inhibition is -2.9% [at 11.4 µM] (inactive).
Consider `O=C(O)CCC(=O)Nc1ccc(C(=O)N2CCCCC2)cc1`, for which the AC50 result is “inactive”.
`CCOC(=O)CC(NC(=O)c1ccc(C)cc1)c1ccc(C)cc1` (stereo not drawn): the AC50 is 15.8 µM (active).
Turning to `O=C(CCc1ccccc1)NNC(=S)NC(=O)c1ccccc1`, the AC50 is 15.8 µM (active).
Turning to `COc1ccccc1CNc1ncncc1-c1ccc(C(=O)N(C)C)cc1`, the activity, negative = inhibition is -24.3% [at 2.29 µM] (inactive).
As to `COCC(=O)O[C@]1(CCN(C)CCCc2nc3ccccc3[nH]2)CCc2cc(F)ccc2[C@@H]1C(C)C`, the AC50 result is “inactive”.
Still for that read-out and setting: for `COc1ccc(/C=C2\CCCC3C2=NN(C(=O)c2ccco2)C3c2ccc(OC)c(OC)c2)cc1OC` (stereo not drawn) the value was 11.2 µM (active); for `O=C(/C(=C/c1ccc(Cl)cc1)c1nc2ccccc2[nH]1)c1ccccc1`, 0.631 µM (active); for `CCS(=O)(=O)c1ccc(C(=O)Nc2ccccc2)c(Cl)c1Cl`, 10 µM (active).
`Cc1cccc(OCCCC(=O)Nc2ccccc2C(F)(F)F)c1`: the AC50 result is “inactive”.
For the molecule `CC(C)NC(=O)N1CCC2(CC1)CCN(C(=O)c1cccn1C)CC2`, the AC50 entry was “inactive”.
`COC(=O)CSc1ncc(OC)c(OC)n1`: the AC50 result is “inactive”.
Same read-out and setting: for `Cc1cc(NC(=O)Nc2ccc(N(C)C)cc2)c2cc(F)cc(F)c2n1` the value was 6.31 µM (active); for `COc1c2c(nc3ccccc13)O[C@@H]([C@@](C)(O)CO)C2`, “inactive”; for `Cn1c(=O)n(C)c2cc([N+](=O)[O-])c(N3CCN(C(=O)c4ccccc4Cl)CC3)cc21`, “inactive”.
The same measure, in the same setting: for `CCCCCC1=C2CNC(CCC)(C(=O)OC)C=C2C(C)C1=O` (stereo not drawn) the value was 10 µM (active); for `CCN1CCCC1CNC(=O)CCNC(=O)c1cc(OC)c(OC)c(OC)c1` (stereo not drawn), “inactive”.
On the same count and under the same terms, then `CC(C)C[C@H](NC(=O)[C@@H](O)[C@H](N)Cc1ccccc1)C(=O)O`, with “inactive”; and `Cc1ccc(NC(=O)CCC(=O)NNC(=O)c2cccs2)c(C)c1`, with “inactive”.
As to `Cc1ccc(CNC(=O)Cn2c(=O)oc3ccccc32)o1`, the AC50 result was “inactive”.
With `C=C1c2cccc(O)c2C(O)=C2C(=O)[C@@]3(O)C(O)=C(C(N)=O)C(=O)[C@@H](N(C)C)[C@@H]3[C@@H](O)[C@H]12`, the activity, negative = inhibition was -17.4% [at 25.6 µM] (inactive).
`COc1cc(S(C)=O)ccc1-c1nc2ncccc2[nH]1` (stereo not drawn): the activity, negative = inhibition was -9.95% [at 25.6 µM] (inactive).
With `COc1cccc(-c2cncnc2NCc2cccs2)c1`, the AC50 is 0.398 µM (active).
`CCOC(=O)c1nnc(-c2ccccc2)nc1NCc1ccccc1`: the AC50 is 25.1 µM (active).
For `C/C(=N\n1nnnc1Nc1ccccc1)c1ccc(N)cc1`, the AC50 was 11.2 µM (active).
Regarding `c1ccc2c(CN3CCN(Cc4c[nH]c5ccccc45)CC3)c[nH]c2c1`, the activity, negative = inhibition is -0.0395% [at 11.4 µM] (inactive).
As to `CS(=O)(=O)Nc1cccc(-c2ccc3ncnc(N4CCOCC4)c3c2)c1`, the activity, negative = inhibition is -1.72% [at 2.29 µM] (inactive).
For the molecule `COc1ccc(COC(=O)N/N=C2/C[C@@H](O)[C@@H](O)[C@@H]3[C@@H]4C(=O)N(C(C)(C)C)C(=O)[C@H]4CC[C@@H]23)cc1`, the activity, negative = inhibition was -5.52% [at 11.4 µM] (inactive).
As to `CNc1cc(-c2c(C)noc2C)ncn1`, the activity, negative = inhibition was 9.86% [at 2.29 µM] (inactive).
Consider `Cc1cc(C(=O)OC2CCOC2=O)c2ccccc2n1` (stereo not drawn), for which the AC50 result is “inactive”.
On the same count and under the same terms, for `C=C1C(=O)O[C@@H]2[C@@H]1CC/C(C)=C\CC[C@@]1(C)O[C@H]21` the value was “inactive”; for `CC(=O)O[C@@H](C)C[N+](C)(C)C`, “inactive”; for `O=C(NCc1ccccc1)c1ccc(S(=O)(=O)N2CCCc3ccccc32)cc1`, 3.16 µM (active).
For `NC(N)=NN=Cc1c(Cl)cccc1Cl`, the AC50 result was “inactive”.
Consider `CCNc1ncc2nc(-c3cccs3)c(=O)n(Cc3cccc(OC)c3)c2n1`, for which the AC50 result was “inactive”.
For `NCCCNCCCCNCCCN`, the AC50 entry is “inactive”.
For `Cc1ccc(S(=O)(=O)N[C@H]2COC(=O)C/C=C\[C@H](C)[C@@H](NS(=O)(=O)c3ccc(C)cc3)COC(=O)C/C=C\[C@@H]2C)cc1`, the activity, negative = inhibition is -6.21% [at 11.4 µM] (inactive).
As for `CS(=O)(=O)N1CCC[C@@]2(CCN(Cc3nccs3)C2)C1`, the AC50 entry was “inactive”.
The same measure, in the same setting: for `CN(C)C(N)=NCCC[C@H](N)C(=O)O` the value was “inactive”.
On the same count and under the same terms, then `COCCn1c(=O)c(-c2cccs2)nc2cnc(N3CCNCC3)nc21`, with 2 µM (active); and `CCCCCOc1ccc(NC(=O)C(=O)NCCC2=CCCCC2)cc1`, with “inactive”.
Still for that read-out and setting: for `COc1ccc(Cl)cc1N=Nc1ncc[nH]1` the value was “inactive”; for `N#Cc1cc(-c2ccccc2)cnc1Sc1ccc(Cl)cc1`, 3.55 µM (active).
As for `CCOc1cc(NC(=S)Nc2ccccc2)c(OCC)cc1NC(=O)c1ccc(OC)cc1`, the AC50 was 1.78 µM (active).
Take `N[C@@H](CSS(=O)(=O)O)C(=O)O`: the AC50 is 12.6 µM (active).
On the same count and under the same terms, then `CC1(C)CC(O)CC(C)(C)N1CC(O)COCCOc1ccc(Br)cc1` (stereo not drawn), with “inactive”; and `CC(C)(C)c1ccc(COC(=O)CNC(=O)CNC(=O)Cc2ccccc2)cc1`, with “inactive”.
The same measure, in the same setting: for `COc1cccc(C2=NOC(C(=O)NCc3ccccn3)C2)c1` (stereo not drawn) the value was “inactive”.
Take `O=C(CCCNS(=O)(=O)c1cccc2nsnc12)NCCc1ccccc1`: the AC50 was 11.2 µM (active).
The same measure, in the same setting: for `COc1ccccc1N1CCN(CCCCNC(=O)c2ccc3ccccc3c2)CC1` the value was “inactive”.
Take `O=C(N[C@@H](c1ccccc1)[C@@H]1C[C@H]1C(=O)O)OCc1ccccc1`: the AC50 result was “inactive”.
In the case of `C=CCN1CCc2cc(O)c(O)cc2[C@H](c2ccccc2)C1`, the AC50 result is “inactive”.
In the case of `O=C(O)[C@@H]1[C@@H](C(=O)Nc2ncccn2)[C@@H]2C=C[C@@H]1O2`, the activity, negative = inhibition was 2.98% [at 11.4 µM] (inactive).
For `COc1cccc([C@@H]2Oc3ccc(OC)cc3C(=O)[C@H]2O)c1`, the activity, negative = inhibition was -9.12% [at 11.4 µM] (inactive).
`CCCCSc1nnc(-c2ccc(C)cc2)n1C`: the AC50 result is “inactive”.
The same measure, in the same setting: for `COC(=O)CCC(=O)Nc1cccc2ccccc12` the value was “inactive”.
With `COc1ccc(-n2c(CNC(=O)c3cc(OC)c(OC)c(OC)c3)n[nH]c2=S)cc1`, the AC50 entry is “inactive”.
With `Cc1ccc(C(=O)Nc2c(C#N)c(C)c(C)n2Cc2ccccc2)cc1`, the AC50 is 3.55 µM (active).
Turning to `CN1CCN(CCCBr)CC1`, the activity, negative = inhibition was 18% [at 11.4 µM] (inactive).
Consider `O=C(NC1CCCCCC1)c1cccs1`, for which the AC50 result was “inactive”.
Same read-out and setting: then `Cc1cc(C)n(-c2ccc(C(=O)Nc3cc(C(F)(F)F)ccc3N3CCOCC3)cc2)n1`, with 0.0794 µM (active); and `O=C(Nc1cccc(C(=O)Nc2ccc(S(=O)(=O)O)c3cc(S(=O)(=O)O)cc(S(=O)(=O)O)c23)c1)Nc1cccc(C(=O)Nc2ccc(S(=O)(=O)O)c3cc(S(=O)(=O)O)cc(S(=O)(=O)O)c23)c1`, with “inactive”; and `O=C(CSc1ncccn1)Nc1ccc(S(=O)(=O)N2CCCCC2)cc1`, with 7.94 µM (active).
For the molecule `Nc1ccc(Sc2cnn(-c3ccccc3)c(=O)c2Cl)cc1`, the AC50 is 1 µM (active).
Turning to `COc1ccc2c(c1)C(c1ccc([N+](=O)[O-])cc1)=NNC(c1ccco1)=N2`, the AC50 is 14.1 µM (active).
Same read-out and setting: then `CCn1c(SCc2ccc(C#N)cc2)nnc1-c1ccc(S(=O)(=O)N2CCCCC2)cc1`, with 4.47 µM (active); and `Cc1c(C=NCCOCc2ccccc2)cnn1C`, with “inactive”; and `Cc1nc2sccn2c(=O)c1Cl`, with “inactive”.
As to `FC(F)(F)c1ccccc1-c1cc(NCc2ccccc2)ncn1`, the activity, negative = inhibition is 1.84% [at 2.29 µM] (inactive).
